Assay outcomes (PubChem BioAssay)
KB-3-1 cytotox: qHTS assay for MDR1-selective chemotherapeutics: Primary screen using the parental adenocarcinoma cell KB-3-1 | KB-3-1 viability, CellTiter-Glo ATP luminescence, 72 h | Potency, µM (top dose mostly 46.1 µM), actives largely listed as cytotoxic | 1.4% of 400,000 active; further: nearly all actives have a fitted effect of over 60% in size
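Parental KB-3-1 viability, qHTS format: 72 h compound exposure, 37 °C; CellTiter-Glo; media-only wells and DMSO plates as controls; concentration-effect fits on corrected data.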
DT40 TDP1 CPT: qHTS for Inhibitors of human tyrosyl-DNA phosphodiesterase 1 (TDP1): qHTS in cells in presence of CPT | chicken DT40 Tdp1-/-;hTDP1 cells + 20 nM CPT, ATP luminescence, 48 h | Potency, µM (doses to about 46.2 µM), for the others: at the highest dose activity change, negative = growth inhibition, actives largely listed as inhibitors | 12% of 420,000 active; further: nearly all actives have a fitted effect of over 55% in size
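Chicken DT40 Tdp1-/- cells complemented with human TDP1, 400 cells/well, exposed to compounds plus 20 nM camptothecin for at least 48 h at 37 C; viability read as ATP content by CellTiter-Glo luminescence.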
KB-V1 cytotox: qHTS assay for MDR1-selective chemotherapeutics: Primary screen using the drug-selected MDR subline cells KB-V1; KB-V1 MDR cells viability, CellTiter-Glo, 72 h; Potency, µM (series often up to 46.1 µM), usual class: cytotoxic; 3.4% of 400,000 active; AID 1347076, 2019; further: nearly all actives have a fitted effect of over 60% in size
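KB-V1, DMEM (no phenol red) + 10% FBS; cpd pin-transferred, titration series; 72 h, 37 degrees C; CellTiter-Glo, luminescence. Data normalized, curve-fit.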
HT1080-NT tox: qHTS for induction of synthetic lethality in tumor cells producing 2HG: qHTS for the HT-1080-NT fibrosarcoma cell line | HT-1080-NT fibrosarcoma viability, CellTiter-Glo ATP luminescence, 48 h | Potency, µM (series often up to 46.1 µM), inactives show top-dose activity, negative = less viability, usual class: cytotoxic | 1.6% of 360,000 active;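 further: NT is the 2HG producing partner of a matched IDH1 knockdown line; 0% = DMSO-treated cells and -100% = media-only wells without cells; nearly all actives have a fitted effect of over 55% in size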
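Viability of the 2HG-overproducing fibrosarcoma line after 48 hours of compound exposure at 37 degrees C was determined by luminescence with CellTiter-Glo, and concentration-effect curves were then fitted and categorized.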
HT1080 IDH1KD tx: qHTS for induction of synthetic lethality in tumor cells producing 2HG: qHTS for the HT-1080-IDH1KD cell line | HT-1080 IDH1 knockdown viability, ATP luminescence, 48 h | Potency, µM (top dose mostly 46.1 µM), for the others: top-dose activity, negative = toxicity, actives largely listed as cytotoxic | 2% of 360,000 active | AID 686971, 2013;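 further: 0% = DMSO wells and -100% = cell-free medium wells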
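Luminescent ATP read-out (CellTiter-Glo, 10 min at room temperature) after 48 h compound exposure at 37 °C gave viability of IDH1-knockdown HT-1080 cells. Activity was normalised to DMSO and cell-free wells, then fitted as concentration-response curves.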
DT40 TDP1 no CPT: qHTS for Inhibitors of human tyrosyl-DNA phosphodiesterase 1 (TDP1): qHTS in cells in absence of CPT; 15% of 420,000 active; DT40 Tdp1-/- hTDP1 cells, no CPT, ATP luminescence, 48 h; Potency, µM (series often up to 46.2 µM), without a hit: at the highest dose activity change, negative = growth inhibition, most hits filed as inhibitors; further: nearly all actives have a fitted effect of over 55% in size
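Growth of hTDP1-complemented DT40 Tdp1-knockout cells is measured by ATP luminescence after at least 48 hr compound exposure at 37 °C, with DMSO substituting for the 20 nM CPT used in the parallel screen.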
* hit, by the source's call. This is a sample that favours compounds with a hit; in the whole collection about 19% have one here. The call rests on the fitted dose curve; in most records, active means well fitted curve in the direction sought with a large enough effect; inconclusive means small, poorly fitted or top-dose-only effect, or another doubt; inactive means no such curve, though single readings can be large; an effect the other way counts as inactive or inconclusive. Unless noted, on the % scale 0 is the no-effect control and ±100 the full control effect; potency means the concentration at half of the fitted maximal effect.

How did CC(=O)c1ccc(OCC(=O)NC(=O)NC2CCCC2)cc1 do in these assays?
KB-3-1 cytotox: inactive; DT40 TDP1 CPT: inconclusive; KB-V1 cytotox: inactive; HT1080-NT tox: 13%; HT1080 IDH1KD tx: 5%; DT40 TDP1 no CPT: inconclusive

How did C/C(=N\NC(=O)c1ccc(Cl)cc1)c1ccccn1 do in these assays?
KB-3-1 cytotox: inconclusive; DT40 TDP1 CPT: 0.58µM*; KB-V1 cytotox: inconclusive; HT1080-NT tox: inconclusive; HT1080 IDH1KD tx: inconclusive; DT40 TDP1 no CPT: 0.52µM*

Results for COc1ccc(S(=O)(=O)Nc2ccc3c(c2)N(C(C)=O)CCC3)cc1F ?
DT40 TDP1 CPT: 15µM*; DT40 TDP1 no CPT: 18µM*

How did Cc1cc(C)cc(NC(=O)CSc2ccc(-c3ccccn3)nn2)c1 do in these assays?
KB-3-1 cytotox: inactive; DT40 TDP1 CPT: 16µM*; KB-V1 cytotox: inconclusive; HT1080-NT tox: inconclusive; HT1080 IDH1KD tx: inconclusive; DT40 TDP1 no CPT: inconclusive

How did O=C(NCCNC(=O)c1ccccc1O)c1ccccc1O do in these assays?
KB-3-1 cytotox: inactive; DT40 TDP1 CPT: inconclusive; KB-V1 cytotox: inactive; HT1080-NT tox: 4%; HT1080 IDH1KD tx: -1%; DT40 TDP1 no CPT: -14%

How did Cc1nnc(SCc2cc(=O)n3cccc(C)c3n2)s1 do in these assays?
DT40 TDP1 CPT: inconclusive; DT40 TDP1 no CPT: 1%

How did COc1ccc(C(=O)O)c(O)c1OC do in these assays?
DT40 TDP1 CPT: 13%; DT40 TDP1 no CPT: 36%

How did CCOC(=O)C1(Cc2cccc(Cl)c2)CCCN(C(=O)C2CC2)C1 (stereo not drawn) do in these assays?
KB-3-1 cytotox: inactive; DT40 TDP1 CPT: inconclusive; KB-V1 cytotox: inconclusive; HT1080-NT tox: -10%; HT1080 IDH1KD tx: -3%; DT40 TDP1 no CPT: inconclusive

What do the screens show for `Clc1ccc(CN2CCc3nc(Nc4ccc5c(c4)OCCO5)ncc3C2)cc1`?
KB-3-1 cytotox: inactive; DT40 TDP1 CPT: 16µM*; KB-V1 cytotox: inactive; DT40 TDP1 no CPT: 13µM*

Results for Cc1ccc(S(=O)(=O)N2CCCCC2CCNC(=O)C(=O)Nc2ccccc2F)cc1 (stereo not drawn) ?
KB-3-1 cytotox: 7.3µM*; DT40 TDP1 CPT: 6.5µM*; KB-V1 cytotox: 5.8µM*; HT1080-NT tox: -4%; HT1080 IDH1KD tx: -1%; DT40 TDP1 no CPT: 5.8µM*

Results for CCOC(=O)N1CCC(NC(=O)c2cc3c(-c4cccc(OC)c4)nn(C)c3s2)CC1 ?
KB-3-1 cytotox: inactive; DT40 TDP1 CPT: 23µM*; KB-V1 cytotox: inconclusive; HT1080-NT tox: -1%; HT1080 IDH1KD tx: -2%; DT40 TDP1 no CPT: inconclusive

What do the screens show for `COc1ccc(C(=O)NCC2CCCN2S(=O)(=O)c2ccccc2)cc1OC` (stereo not drawn)?
KB-3-1 cytotox: inactive; DT40 TDP1 CPT: -13%; KB-V1 cytotox: inactive; HT1080-NT tox: -8%; HT1080 IDH1KD tx: 0%; DT40 TDP1 no CPT: -22%

What do the screens show for `O=C(OCc1cc(=O)n2cc(Br)ccc2n1)C1COc2ccccc2O1` (stereo not drawn)?
KB-3-1 cytotox: inactive; DT40 TDP1 CPT: 0%; KB-V1 cytotox: inactive; HT1080-NT tox: 2%; HT1080 IDH1KD tx: 10%; DT40 TDP1 no CPT: -10%
